In PubChem BioAssay (NCATS):
Inconclusive results are not listed. Activity calls are given as the source filed them. The call rests on the fitted dose curve; in most records, active means well fitted curve in the direction sought with a large enough effect; inconclusive means small, poorly fitted or top-dose-only effect, or another doubt; inactive means no such curve, though single readings can be large; an effect the other way counts as inactive or inconclusive.

How the values were obtained:
[1] = qHTS of pediatric cancer cell lines to identify multiple opportunities for drug repurposing: Primary screen for SK-N-MC cells (AID 1347093); further: series mostly up to about 46 µM
Outline: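 Metabolically active cells were quantified by ATP-dependent luminescence (CellTiter-Glo, 15 min at room temperature) following 48 h treatment. Cells had been plated at 500-1,000 per well and settled for 5 h beforehand.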

[2] = qHTS of pediatric cancer cell lines to identify multiple opportunities for drug repurposing: Primary screen for BT-37 cells (AID 1347094); further: series mostly up to about 57 µM
Outline: (§1)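 Following a 5-hour attachment period, cells at 500-1,000/well received compounds and were cultured for 48 hours. CellTiter-Glo was added and luminescence read to estimate viable, metabolically active cells.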

[3] = qHTS of pediatric cancer cell lines to identify multiple opportunities for drug repurposing: Primary screen for NB-EBc1 cells (AID 1347095)
Outline: as §1

[4] = qHTS of pediatric cancer cell lines to identify multiple opportunities for drug repurposing: Primary screen for U-2 OS cells (AID 1347096); further: nearly all actives have a fitted effect of over 50% in size
Outline: (§2)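 Cells (500-1,000/well) in growth media were settled 5 h at 37 degrees C, then given compounds for 48 h. Viability was read as CellTiter-Glo luminescence. Primary runs used MIPE at 11 points (0.78 nM-46 µM) and NPC at 8 points (0.59 nM-46 µM); follow-ups used 11 points.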

[5] = qHTS of pediatric cancer cell lines to identify multiple opportunities for drug repurposing: Primary screen for Saos-2 cells (AID 1347097); further: nearly all actives have a fitted effect of over 40% in size
Outline: as §1

[6] = qHTS of pediatric cancer cell lines to identify multiple opportunities for drug repurposing: Primary screen for SK-N-SH cells (AID 1347098);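 further: DMSO served as neutral control and bortezomib at 2.3 µM as positive control; nearly all actives have a fitted effect of over 65% in size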
Outline: (§3)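 Cells (500-1,000/well) rested 5 h, then received compounds for 48 h; metabolically active cells were measured by CellTiter-Glo luminescence. Final concentrations spanned up to 46 µM (MIPE, 11-point) or 0.59 nM-46 µM (NPC, 8-point) in primary screens, 11-point in follow-ups.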

[7] = qHTS of pediatric cancer cell lines to identify multiple opportunities for drug repurposing: Primary screen for NB1643 cells (AID 1347099); further: nearly all actives have a fitted effect of over 50% in size
Outline: as §1

[8] = qHTS of pediatric cancer cell lines to identify multiple opportunities for drug repurposing: Primary screen for LAN-5 cells (AID 1347100)
Outline: as §2

[9] = qHTS of pediatric cancer cell lines to identify multiple opportunities for drug repurposing: Primary screen for BT-12 cells (AID 1347101); further: nearly all actives have a fitted effect of over 25% in size
Outline: as §3

[10] = qHTS of pediatric cancer cell lines to identify multiple opportunities for drug repurposing: Primary screen for Rh18 cells (AID 1347102); further: nearly all actives have a fitted effect of over 65% in size
Outline: as §2

Measured: Potency

O=C(NN1CCCC1)NS(=O)(=O)c1ccc(Cl)cc1
inactive: all assays above

Cc1ccc(C(=O)C(=O)O)cc1C
inactive: all assays above

CO[C@]1(NC(=O)CSC(F)F)C(=O)N2C(C(=O)O)=C(CSc3nnnn3CCO)CO[C@H]21
inactive: all assays above

CCOC(=O)C(=O)c1csc(NC=O)n1
inactive: all assays above

O=P(O)(O)OCC(O)CO (stereo not given)
inactive: all assays above

Nc1c(I)cc(I)c(C(=O)N(CCC(=O)O)c2ccccc2)c1I
inactive: all assays above

Cc1ccc(O)cc1
inactive: all assays above

CCN(CC)CCN
inactive: all assays above

CCOC(=O)C(=O)CCCCCCl
inactive: all assays above

CCCC(=O)OCOC(=O)C1=C(C)NC(C)=C(C(=O)OC)C1c1cccc(Cl)c1Cl (stereo not given)
inactive: all assays above

O=C(C1CCCCC1)N1CC(=O)N2CCCc3ccccc3C2C1 (stereo not given)
inactive: all assays above

CC(=O)Nc1c(I)c(NC(C)=O)c(I)c(C(=O)O)c1I
inactive: all assays above

Cc1coc2ccccc2c1=O
inactive: all assays above

[O-][n+]1cccc(/C(Cl)=N/OC[C@@H](O)CN2CCCCC2)c1
inactive: all assays above

COc1ccc(/C(C)=C/C(=O)O)c(OC)c1
inactive: all assays above

O=C(CCCCC(=O)Nc1c(I)cc(I)c(C(=O)O)c1I)Nc1c(I)cc(I)c(C(=O)O)c1I
inactive: all assays above

Cc1onc(-c2c(Cl)cccc2Cl)c1C(=O)Cl
inactive: all assays above

CC(C)(C)C(=O)OCOC(=O)C1N2C(=O)CC2S(=O)(=O)C1(C)C (stereo not given)
inactive: all assays above

CCCCCC[C@@H](CCC)C(=O)O
inactive: all assays above

CC1(C)O[C@@H]2C[C@H]3[C@@H]4C[C@H](F)C5=CC(=O)C=C[C@]5(C)[C@@]4(F)[C@@H](O)C[C@]3(C)[C@]2(C(=O)CO)O1
inactive: all assays above

O=[N+]([O-])c1cncn1CCN1CCOCC1
inactive: all assays above
